{"source": "the supplement of paper PMC11150407", "note": "The campaign covered roughly 2,100 compounds. About 180 (8.6%) showed an effect of 50% or more. For the sample, strong results were picked, then their nearest neighbours and some compounds at random."}
{"test_system": "MOLM1 and UCSD/AML1 (averaged)", "experiment": "cell viability relative to DMSO control (POC); higher = less growth inhibition", "settings": "1 µM; 72 h", "procedure": "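Primary viability screen in the 3q26 EVI1-high AML cell lines MOLM1 and UCSD/AML1 (1.5e3 cells/well, 384-well), compounds at 1 uM for 72 h. ATP CellTiter-Glo read-out given as percent of viable cells over DMSO control (POC), averaged over duplicates. DMSO was the negative control and 5 uM etoposide the positive control. This mapping covers the MicroSource Spectrum and Selleck anticancer libraries (drug names).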", "units": {"cell viability": "%"}}
{"molecule": "CC(C)/C(O)=C1/C(=O)O[C@@H](c2ccoc2)[C@]2(C)C(O)[C@@H](O)[C@@]34OC5(C)OC67CC(C)(C(O)[C@]6(O)[C@@H](O)[C@]3(O5)C12)[C@H](CC(=O)O)[C@]74C", "note": "(stereo partly drawn)", "cell viability": 93.3}
{"molecule": "CC(=O)O[C@H]1C[C@@H](OC(C)=O)C(C)(C)C2C[C@@H](O)[C@]3(C)C(CC[C@@]4(C)[C@H](c5ccoc5)OC(=O)[C@H]5O[C@]543)[C@]21C", "note": "(stereo partly drawn)", "cell viability": 103}
{"molecule": "COc1cc(O)c2c(=O)cc(C)oc2c1CC=C(C)C", "cell viability": 87.8}
{"molecule": "O=C(CCc1ccc(O)cc1)c1c(O)cc(O)cc1O[C@@H]1OC(CO)[C@@H](O)[C@@H](O)C1O", "note": "(stereo partly drawn)", "cell viability": 104}
{"molecule": "COC(=O)c1c(C)cc(OC)cc1O", "cell viability": 94.6}
{"molecule": "Cn1c(=O)[nH]c(=O)c2[nH]cnc21", "cell viability": 110}
{"molecule": "O=c1c(O)c(-c2ccc(O)c(O)c2)oc2c(O[C@@H]3O[C@H](CO)[C@@H](O)[C@H](O)[C@H]3O)c(O)cc(O)c12", "cell viability": 91.3}
{"molecule": "O=C(O)c1ccc2c(c1)nc(Nc1cccc(Cl)c1)c1ccncc12", "note": "[cx-4945 (Silmitasertib)]", "cell viability": 80.5}
{"molecule": "CC(=O)C1=C(O)C=C2Oc3c(C(C)=O)c(O)c(C)c(O)c3C2(C)C1=O", "note": "(stereo in doubt)", "cell viability": 113}
{"molecule": "C[C@@H](Oc1cc(-n2cnc3ccc(CN4CCN(C)CC4)cc32)sc1C(N)=O)c1ccccc1C(F)(F)F", "cell viability": 19.5}
{"molecule": "CC(=O)N[C@@H](Cc1ccccc1)C(=O)O", "cell viability": 100}
{"molecule": "CC(C)=CCc1c(O)cc2oc(C)cc(=O)c2c1O", "cell viability": 94.1}
{"molecule": "C[C@H](CCC(=O)O)[C@H]1CC[C@H]2[C@@H]3[C@H](O)C[C@@H]4C[C@H](O)CC[C@]4(C)[C@H]3C[C@H](O)[C@]12C", "cell viability": 100}
{"molecule": "CC1(C)C(=O)C=CC2(C)C1C=CC1(C)C2CCC2(C)C(c3ccoc3)OC(=O)C3OC312", "note": "(stereo not drawn)", "cell viability": 86.9}
{"molecule": "CCOC(=O)Nc1nc2ccccc2[nH]1", "cell viability": 103}
{"molecule": "COC(=O)Nc1nc2cc(C(=O)c3ccccc3)ccc2[nH]1", "cell viability": 16.8}
{"molecule": "COC(=O)Nc1nc2cc(C(=O)c3cccs3)ccc2[nH]1", "note": "[Nocodazole]", "cell viability": 13.3}
{"molecule": "COC(=O)C(C)c1ccc(C(=O)c2cccs2)cc1", "note": "(stereo not drawn)", "cell viability": 103}
{"molecule": "COC(=O)Nc1nc2cc([S+]([O-])c3ccccc3)ccc2[nH]1", "note": "(stereo not drawn)", "cell viability": 50.5}
{"molecule": "CC(=O)Oc1ccc2c(c1OC(C)=O)OCC1(O)Cc3c(cc(OC(C)=O)c(OC(C)=O)c3OC(C)=O)C21", "note": "(stereo not drawn)", "cell viability": 108}
{"molecule": "COc1cc2ncnc(-n3nc(-c4ccccn4)nc3N)c2cc1OC", "cell viability": 67}
{"molecule": "O=c1cc(-c2ccccc2)oc2cccc(O)c12", "cell viability": 119}
{"molecule": "CC(C)c1c(O)c(-c2cc3c(c(C(C)C)c2O)CCC2C(C)(C)CCC[C@]32C)cc2c1CCC1C(C)(C)CCC[C@]21C", "note": "(stereo partly drawn)", "cell viability": 87.3}
